Data reported in PubChem BioAssay AID1159580 (chemical genetic matrix, 2015).
Hit rate of the full screen: of about 5,500 compounds, about 2,000 (36%) were called active. Not shown: some 18% with an inconclusive outcome. Rule as the data show it: active = normalized growth mostly below about 0.91 (no sharp cut-off); inconclusive = no clear call, values can overlap the other calls; inactive = mostly above about 0.92. The list shows a part of the results.

Experiment: chemical genetic growth profiling, strain panel (AID 1159580);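 also: tested at 20 µM; growth read once vehicle control cultures reached saturation at 30 °C; 1 = growth at the plate median or of vehicle wells; lower values mean less growth of the strain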
Conditions: growth OD
[1] = S. cerevisiae deletion strains, locus YGR078C, strain PAC10, active compounds read low
[2] = S. cerevisiae deletion strains, locus YMR307W, strain GAS1, active compounds read low
[3] = S. cerevisiae deletion strains, locus YNL153C, strain GIM3, active compounds read low
[4] = S. cerevisiae deletion strains, locus YAL013W, strain DEP1, active compounds read low
[5] = S. cerevisiae deletion strains, locus YBR229C, strain ROT2, active compounds read low
[6] = S. cerevisiae deletion strains, locus YDL101C, strain DUN1, active compounds read low
[7] = S. cerevisiae deletion strains, locus YDL134C, strain PPH21, active compounds read low
[8] = S. cerevisiae deletion strains, locus YDR150W, strain NUM1, active compounds read low
[9] = S. cerevisiae deletion strains, locus YEL061C, strain CIN8, active compounds read low
[10] = S. cerevisiae deletion strains, locus YHR030C, strain SLT2, active compounds read low
[11] = S. cerevisiae deletion strains, locus YHR087W, strain rtc3, active compounds read low
[12] = S. cerevisiae deletion strains, locus YJR043C, strain POL32, active compounds read low
[13] = S. cerevisiae deletion strains, locus YJR075W, strain HOC1, active compounds read low
[14] = S. cerevisiae deletion strains, locus YLR039C, strain RIC1, active compounds read low
[15] = S. cerevisiae deletion strains, locus YLR058C, strain SHM2 (second series), active compounds read low
[16] = S. cerevisiae deletion strains, locus YLR085C, strain ARP6, active compounds read low
[17] = S. cerevisiae deletion strains, locus YLR262C, strain YPT6, active compounds read low
[18] = S. cerevisiae deletion strains, locus YML094W, strain GIM5, active compounds read low
[19] = S. cerevisiae deletion strains, locus YMR219W, strain ESC1, active compounds read low
[20] = S. cerevisiae deletion strains, locus YMR263W, strain SAP30, active compounds read low
[21] = S. cerevisiae deletion strains, locus YNL298W, strain CLA4 (second series), active compounds read low
[22] = S. cerevisiae deletion strains, locus YNL322C, strain KRE1, active compounds read low
[23] = S. cerevisiae deletion strains, locus YNR030W, strain Alg12, active compounds read low
[24] = S. cerevisiae deletion strains, locus YPL055C, strain LGE1, active compounds read low
[25] = S. cerevisiae deletion strains, locus YPL241C, strain CIN2, active compounds read low
[26] = S. cerevisiae deletion strains, locus YPR135W, strain CTF4, active compounds read low
[27] = S. cerevisiae deletion strains, locus YCL061C, strain MRC1, active compounds read low
[28] = S. cerevisiae deletion strains, locus YJL187C, strain SWE1, active compounds read low

Measured: normalized growth

CNc1cc(NS(=O)(=O)c2ccc(N)cc2)nc(NC)n1
inactive: S. cerevisiae deletion strains, locus YAL040C, strain CLN3, active compounds read low 0.991 | S. cerevisiae deletion strains, locus YCL061C, strain MRC1 (second series), active compounds read low 0.986 | S. cerevisiae deletion strains, locus YDR363W, strain ESC2, active compounds read low 0.974 | S. cerevisiae deletion strains, locus YER002W, strain NOP16, active compounds read low 0.98 | [1] 0.994 | [2] 1 | [3] 1.01 | S. cerevisiae deletion strains, locus YNL175C, strain NOP13, active compounds read low 0.993 | S. cerevisiae deletion strains, locus YNL197C, strain WHI3, active compounds read low 0.991 | S. cerevisiae deletion strains, locus YNL224C, strain SQS1, active compounds read low 0.994 | S. cerevisiae deletion strains, locus YOR083W, strain WHI5 (second series), active compounds read low 0.993

CCC(=O)Nc1cc(F)ccc1C
inactive: [4] 0.999 | [5] 1 | [6] 1 | [7] 1 | [8] 0.968 | [9] 0.997 | [1] 1 | [10] 0.985 | [11] 1.01 | [12] 0.985 | [13] 1 | S. cerevisiae deletion strains, locus YKL190W, strain CNB1, active compounds read low 1.01 | [14] 1.01 | [15] 1 | [16] 1.02 | [17] 1.01 | [18] 1.01 | [19] 0.997 | [20] 0.996 | S. cerevisiae deletion strains, locus YNL128W, strain TEP1, active compounds read low 0.998 | [3] 0.987 | [21] 1.01 | [22] 0.997 | [23] 1.01 | [24] 1.09 | [25] 0.89 | [26] 0.987 | S. cerevisiae strains, strain wild type, active compounds read low 1.01

CC(C)(C)C(=O)Nc1ccc(F)cc1
inactive: [4] 1 | [5] 1 | [27] 0.991 | [6] 0.994 | [7] 1.02 | [8] 0.985 | [9] 1.01 | [1] 0.999 | [10] 1.02 | [11] 1 | [28] 1.01 | [12] 1.01 | [13] 0.962 | [14] 1.07 | [15] 1.01 | [16] 1.05 | [17] 1.01 | [18] 1 | [19] 1 | [20] 1 | [3] 0.995 | [21] 1.04 | [22] 0.994 | [23] 1.02 | S. cerevisiae deletion strains, locus YOL006C, strain TOP1, active compounds read low 1.01 | [24] 0.946 | [25] 1.01 | [26] 0.956

CC(C)(C)c1ccc(NC(=O)Cc2cc(F)cc(F)c2)cc1
inactive: [4] 0.993 | [5] 0.995 | [27] 0.97 | [6] 1.02 | [8] 0.902 | [9] 0.997 | [1] 0.979 | [10] 0.988 | [11] 0.984 | [28] 0.985 | [12] 1 | [13] 0.933 | [14] 0.939 | [15] 0.986 | [17] 0.941 | [18] 0.994 | [19] 0.988 | [20] 1 | [2] 1.05 | [3] 0.989 | [21] 0.97 | [22] 0.985 | [23] 0.985 | [24] 0.885 | [25] 0.949 | [26] 1
active: [16] 1.26 [resistant]
